PfHsp40 rescue: restores yeast growth despite PfHsp40 toxicity. S. cerevisiae expressing PfHsp40, growth rescue, ATP luminescence. growth rescue, % at 12.5 µM. actives 0.68% (n = 340,000). AID 504582; in the data active = growth rescue above about 28%, passing the limit was not always enough; inconclusive = no clear call, values can overlap the other calls;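 note: yeast W303a lacking pdr1 and pdr3 grown in galactose medium; growth measured after three days at 30 °C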
SSB-PriA inh: K. pneumoniae PriA-SSBct interaction inhibition | AlphaScreen SSBct-PriA binding, biotinylated peptide | inhibition, % at 33 µM | actives 0.6% (n = 430,000) | AID 1272365; in the data active = inhibition mostly above about 37%, no sharp cut-off; inactive = mostly below about 20%;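 note: plate controls were negative control peptide for no effect and reference peptide for full effect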
MazF activator: MazEF (E. coli) toxin RNase activation | P0AE70 | FAM/BHQ RNA-DNA oligo cleavage fluorescence, 5 h | activation, % at 20 µM | actives 0.32% (n = 350,000); in the data active = activation above about 50%
Target sequence (P0AE70 whole entry, looked up): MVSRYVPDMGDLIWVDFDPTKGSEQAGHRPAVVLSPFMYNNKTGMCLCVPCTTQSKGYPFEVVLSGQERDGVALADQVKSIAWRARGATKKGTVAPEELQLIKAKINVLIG
PrP 5UTR inh: suppresses PrP 5' UTR mRNA reporter expression; cell-based PrP 5' UTR mRNA reporter, plate reader; inhibition, % (no concentration beside the values); actives 0.35% (n = 340,000); AID 488862; in the data active = inhibition above about 52%; note: 0 = median of the neutral control wells
PrPC surface inh: cell surface PrPC inhibition, primary TR-FRET screen | P04156 | TR-FRET read-out | inhibition, % at 13.8 µM | actives 0.43% (n = 370,000) | AID 720596; in the data active = inhibition above about 24%; note: 0% = median of the test wells and 100% = reference compound wells
* = called active by the depositor; i = inactive; ? = inconclusive; . = not tested or not shown; + = active, no number; ! = not confirmed by another sample. In the library only some 1.8% were active in any assay of this set; here they are far more common.

SMILES	PfHsp40 rescue	SSB-PriA inh	MazF activator	PrP 5UTR inh	PrPC surface inh
CCCn1nc(-c2ccccc2)c2nc3ccccc3nc21	.	-35.5	+	.	-0.3
Nc1nc(SCc2ccc(Cl)cc2Cl)ns1	-0.2	-29.2	4.3	-25.4	3.3
CCOC(=O)C(C)/C(C)=N/NC(=O)c1cc2ccccc2cc1O (centres undefined)	155.5*	.	-3.8	-26.7	-3.8
OCCN1CCN(CC(O)COc2ccc3c(c2)OCO3)CC1 (centres undefined)	-0.8	4.9	1.7	7.6	-5.3
Cc1ccc(SCCC(=O)Nc2sc3c(c2C(N)=O)CCC(C)C3)cc1 (centres undefined)	.	1.0	.	.	.
CCN(CC(=O)NCc1ccc(Cl)cc1)C(=O)COc1ccc(Cl)cc1Br	2.4	0.7	3.2	-16.3	0.7
CN=c1scc(C)n1N=Cc1ccc2c(c1)OCO2	.	23.5	.	.	.
Cc1cccc(NC(=O)c2cc3ccccc3c(=O)o2)n1	0.9	0.0	8.0	.	-4.3
O=C(Nc1nc2ccccc2s1)c1ccc(N2CCCCC2)c([N+](=O)[O-])c1	-0.3	39.1*	12.8	-65.6	0.7
COc1ccc(CN2CN=C(Nc3nc4ccccc4s3)NC2)cc1	1.0	-7.6	62.1*	-6.8	.
CN(C)n1cccc1/C=C(\C#N)S(=O)(=O)c1cccc(Cl)c1	31.8*	-5.2	-0.3	-11.5	6.7
COc1ccc2nc(SCC(=O)N3CC(=O)Nc4ccccc43)c(C#N)cc2c1	8.2	-8.8	58.0*	-13.1	2.4
O=[N+]([O-])c1ccc(N2CCCC2)cc1N1CCCCCC1	.	60.8*	.	.	.
CN(C)CCN(C(=O)c1ccc(S(=O)(=O)N(C)c2ccccc2)cc1)c1nc2cc3c(cc2s1)OCO3	2.0	36.0*	-11.1	-16.8	2.4
CCc1ccc(-c2cc(C(=O)N3N=C(C(F)F)CC3(O)C(F)F)c3ccccc3n2)cc1 (centres undefined)	174.1*	-0.3	-1.8	-42.1	9.8
C[C@@H]1CN([C@@H](C)CO)S(=O)(=O)c2ccc(Br)cc2O[C@H]1CN(C)C(=O)CN(C)C	.	.	-5.7	.	-6.9
CC(C)N1CC2=C(OC(N)=C(C#N)C2c2cccnc2)/C(=C/c2cccnc2)C1 (centres undefined)	0.5	-3.0	64.1*	-12.7	2.7
CCCCCCC(C)(C)c1ccc([C@@H]2C[C@H](O)CC[C@H]2CCCO)c(O)c1	68.3*	-5.7	14.2	-20.7	8.0
O=S(=O)(/C=C/c1ccccc1)NC1CCCCCC1	63.4*	-9.9	-14.1	-37.5	-0.5
CCN(CC)C(=O)Cn1nc(-c2ccncc2)nc1SCC(=O)Nc1ccc(OC)cc1	0.1	-8.1	-19.1	-3.3	6.4
CCCNC(=O)c1ccc2c(=O)c(O)c(-c3ccc(OC)cc3)[nH]c2c1	185.3*	-41.0	0.2	-24.8	.
Cc1[nH]c2ccccc2c1C=NNC(=O)c1cc(-c2cccs2)[nH]n1	.	14.5	.	.	.
O=S(=O)(c1ccccc1)c1cnc(-c2cccnc2)nc1-c1ccc(Cl)cc1Cl	-0.2	-10.9	0.0	0.2	-1.8
COc1cc(NC(=O)Nc2ccccc2)c(OC)cc1NC(=O)CN1CCCCC1	1.8	42.0*	-1.9	4.6	7.0
Fc1ccccc1-c1nc2nc3ccccc3nc2n1CC1CCCO1 (centres undefined)	-0.9	-2.1	-4.6	-16.6	-18.2
SMILES	PfHsp40 rescue	SSB-PriA inh	MazF activator	PrP 5UTR inh	PrPC surface inh
Cc1ccnc(N2CCC(C(=O)NNC(=O)COc3cccc4ccccc34)CC2)n1	-0.5	-11.4	-31.5	-10.6	6.0
NNS(=O)(=O)c1ccc(N2CCCC2=O)c([N+](=O)[O-])c1	-0.7	-2.0	226.7*	-7.9	-12.8
O=C1/C(=C/c2ccc3c(c2)OCO3)Oc2cc(OCC(=O)N3CCC[C@H]3C(=O)O)ccc21	5.0	-13.3	-4.6	-11.8	.
COc1cc2c(cc1NC(=O)Nc1ccc(C)cc1)oc1ccccc12	22.8	-1.9	7.7	-16.6	16.4
O=C(Nc1cccc(-c2nc3ccccc3s2)c1)C1=COCCO1	1.0	-4.8	-0.3	-14.3	0.3
c1ccc(CCN2CN=C(Nc3nc4ccccc4s3)NC2)cc1	1.1	-10.3	6.0	-34.3	-2.8
O=C(Nc1ccc(Cl)cc1)Nc1nc(C(=O)O)cs1	.	87.0*	.	.	.
Cc1cc(C)cc(NC(=O)CS(=O)(=O)c2cn(CC(=O)N3CCCC3)c3ccccc23)c1	.	50.0*	.	.	.
c1cncc(-c2nc(NCCCn3ccnc3)c3ccccc3n2)c1	1.1	40.2*	2.9	6.2	-14.6
CCOC(=O)C1=C(C)NC2=C(C(=O)c3ccccc32)C1c1ccc(O)cc1 (centres undefined)	0.6	52.5*	2.5	-5.8	-45.0
COCCNC(=O)c1c(NC(=O)c2ccco2)sc2c1CCCC2	.	-16.0	.	.	.
Cc1cc(Cl)ccc1OCC(=O)Nc1cccc(S(=O)(=O)NC2=NCCCCC2)c1	3.2	0.1	1.1	-32.2	12.6
O=C(Nc1ccc2c(c1)OCO2)c1ccc(=O)n(Cc2cccc(F)c2)n1	.	17.0*	.	.	.
O=S(=O)(Nc1ccccc1Cl)c1ccc(-c2ccccn2)s1	7.2	-10.2	-0.1	-22.0	-3.1
Cc1ccc(C)c(S(=O)(=O)NCC(=O)Nc2sc3c(c2C(N)=O)CCC(C)C3)c1 (centres undefined)	1.6	-14.2	56.1*	-20.5	-0.5
O=C(NCCCn1ccnc1)Nc1cccc(Cl)c1	1.0	74.2*	4.9	-21.8	2.5
c1ccc(Nc2ccnc(Nc3ccccc3)n2)cc1	0.9	-2.2	4.7	-98.9	-3.3
O=C(NCCOc1ccccc1)c1ncc(-c2ccc(Cl)cc2)o1	.	-4.0	.	.	.
CC1CN(c2ccc([N+](=O)[O-])c3cccnc23)CC(C)N1 (centres undefined)	0.1	38.3*	9.7	-13.3	-42.2
COC(=O)Nc1nc(-c2ccccc2)c(C(=O)c2ccc(Cl)cc2)s1	3.5	-11.4	52.3*	24.8	-0.9
c1ccc(CN2CCN(c3ncnc4c3[nH]c3ccccc34)CC2)cc1	-0.4	6.2	10.3	-0.7	55.5*
CCOc1ccc2oc(C(=O)N3CCN(c4ccccn4)CC3)c(C)c2c1	-1.2	-9.7	-3.0	-3.5	-9.8
COc1ccc(-c2cnc(SCC(=O)Nc3ccccc3)n2-c2ccccc2C)cc1	.	44.0*	.	.	.
O=S(=O)(c1ccc(Cl)cc1)N1CCCSC[C@@H]1CN1CCOCC1	.	0.0	.	.	.
Cc1cc(I)ccc1NC(=O)CSc1cccc2cccnc12	.	44.9	.	.	.
SMILES	PfHsp40 rescue	SSB-PriA inh	MazF activator	PrP 5UTR inh	PrPC surface inh
CCSc1nc(-c2ccccc2)c(NC(=O)c2ccco2)s1	.	-61.0	.	.	.
O=[N+]([O-])c1nn(-c2cccc(Cl)c2)n(O)c1=NC1CCCCC1	.	90.3*	.	.	.
CC1=CC(=C2C(=O)c3ccccc3C2=O)C=C(C)O1	1.4	-2.6	6.9	-50.6	-7.1
Cc1ccn2c(-c3n[nH]c(=S)n3Cc3ccccc3)c(C)nc2c1	-0.5	1.6	8.0	0.0	3.5
O=C(O)c1ccc(N/N=C/C2=C(N3CCOCC3)C(=C\c3ccccc3)/CC2)cc1	273.4*	i	0.8	-18.7	-4.6
COc1cc(OC)cc(-c2sc3ccc(OC)cc3c2C#CC2(N)CCCCC2)c1	33.6*	5.0	3.4	-11.2	10.4
Cc1cccc(N(C(=O)CNC(=O)c2cccs2)C(C(=O)NC2CCCC2)c2cccnc2)c1 (centres undefined)	-1.0	-8.4	4.6	8.8	-6.8
CC(Nc1cc(N2CCN(C(=O)C(C)(C)C)CC2)ccc1[N+](=O)[O-])c1ccccc1 (centres undefined)	0.5	41.2*	-6.0	0.3	-3.3
Cc1ccc(/C=N/c2sc3c(c2C#N)CCC3)s1	43.0*	.	15.2	-82.6	3.4
CCCC/C=C1\CCc2c([nH]c3ccccc23)C1=O	1.8	5.2	4.9	-28.3	0.0
O=C(Nc1ccc(Cl)cc1)c1cccc(S(=O)(=O)Nc2ccccn2)c1	-1.8	-4.0	0.4	-13.6	-3.2
